Inconclusive results are not listed. Entries that show only a call come without a potency. Active and inactive are the calls of the source. Calls come from the whole dose curve; as a rule, active = well fitted curve in the direction sought with a large enough effect; inconclusive = small, poorly fitted or top-dose-only effect, or another doubt; inactive = no such curve, though single readings can be large; an effect the other way counts as inactive or inconclusive.
How the values were obtained:
[1] = molecular target: Arylsulfatase A (Homo sapiens) (UniProt P15289); test: qHTS screen for enhancers of Arylsulfatase A (ASA1): LOPAC Validation Assay (AID 720538)
Sequence of Arylsulfatase A (Homo sapiens) (P15289 whole entry, looked up): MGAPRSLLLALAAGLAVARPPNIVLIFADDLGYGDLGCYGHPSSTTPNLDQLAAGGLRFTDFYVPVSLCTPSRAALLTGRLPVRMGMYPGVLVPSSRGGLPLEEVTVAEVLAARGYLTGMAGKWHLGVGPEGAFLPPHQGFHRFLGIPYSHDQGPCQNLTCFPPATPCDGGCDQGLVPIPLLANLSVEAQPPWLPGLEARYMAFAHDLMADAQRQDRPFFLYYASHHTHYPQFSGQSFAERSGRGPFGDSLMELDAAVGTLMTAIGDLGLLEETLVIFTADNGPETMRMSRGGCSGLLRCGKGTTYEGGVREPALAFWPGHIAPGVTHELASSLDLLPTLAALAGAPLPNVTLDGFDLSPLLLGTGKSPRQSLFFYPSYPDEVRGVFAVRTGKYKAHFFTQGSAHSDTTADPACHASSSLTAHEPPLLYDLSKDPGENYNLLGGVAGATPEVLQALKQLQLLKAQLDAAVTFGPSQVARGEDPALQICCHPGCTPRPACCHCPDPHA
In short: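 Cell-based enhancement test: residual ASA activity in SV40-transformed I179S patient fibroblasts is measured by pNCS turnover (0.5mM final, 14h, room temperature) following 48h compound incubation; higher fluorescence indicates activation.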

[2] = qHTS for compounds that reverse cellular toxicity of Amyloid beta (A-beta) peptide in yeast: LOPAC Validation Assay (AID 720559); conditions: Potency: rescue of growth toxicity; note: potency is the fitted concentration of half-maximal effect
In short: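 Here, A-beta-toxic yeast grow with test compounds at 30 C for 48 hr before optical density at 600 nm is recorded; data are normalized against DMSO and the FeCl3-clioquinol control.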

[3] = qHTS for Activators of Parkin Expression: LOPAC Validation Assay (NLuc Reporter) (AID 720572; note: potency is the fitted concentration of half-maximal effect)
In short: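 Neuronal cells with a Parkin promoter-driven FLuc/NLuc coincidence reporter were treated 24 h at 37 C in 7-point dose response (LOPAC). NLuc luminescence read after FLuc; signals normalized to DMSO and positive control (100%).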

Row | Compound | Potency [1] | Potency [2] | Potency [3]
1 | Nc1nc(SCc2ccc([N+](=O)[O-])cc2)c2ncn([C@@H]3O[C@H](CO)[C@@H](O)[C@H]3O)c2n1 | inactive | inactive | inactive
2 | Cc1cc(NC2CCCCC2)nc(-n2nc(C)cc2C)n1 | – | inactive | inactive
3 | NCCCCC(=O)O | – | inactive | inactive
4 | N#C/C(=C\c1ccc(O)c(O)c1)C(=O)NCc1ccccc1 | – | inactive | inactive
5 | COc1cc(C(O)CO)ccc1OS(=O)(=O)O (stereo unspecified) | – | inactive | inactive
6 | C=CC(N)CCC(=O)O (stereo unspecified) | inactive | inactive | inactive
7 | CCCCC/C=C\CC(O)/C=C/c1cccc(CC(O)CCCCO)n1 (stereo unspecified) | inactive | inactive | inactive
8 | O=C(c1ccc(Cl)cc1)N1CCN(c2ccc([N+](=O)[O-])c3ncccc23)CC1 | inactive | inactive | inactive
9 | CC(C)Cc1ccc([C@H](C)C(=O)O)cc1 | – | inactive | inactive
10 | CNc1ncnc2c1ncn2[C@@H]1O[C@H](CO)[C@@H](O)[C@H]1O | – | inactive | inactive
11 | C#C[C@]1(O)CC[C@H]2[C@@H]3CCC4=Cc5oncc5CC4(C)[C@H]3CCC21C (stereo partly specified) | inactive | inactive | inactive
12 | Oc1cc2c(cc1O)CN(C(=S)NCCc1ccc(Cl)cc1)CCC2 | – | inactive | –
13 | NC(N)=NC(=O)c1nc(Cl)c(N2CCCCCC2)nc1N | – | inactive | –
14 | CSc1ccccc1N1CCN(CCCCCC(=O)NC2CCCc3ccccc32)CC1 (stereo unspecified) | – | inactive | inactive
15 | CCCn1c(=O)c2[nH]c(-c3ccc(OCC(=O)NCCN)cc3)nc2n(CCC)c1=O | – | inactive | inactive
16 | O=C(O)/C=C/C(O)c1ccc(Cl)cc1 (stereo unspecified) | inactive | inactive | inactive
17 | CN1CCc2ccccc2Cc2[nH]c3ccccc3c2CC1 | – | inactive | inactive
18 | O=C1O/C(=C/Br)CCC1c1cccc2ccccc12 (stereo unspecified) | inactive | inactive | inactive
19 | CN1C2CCC1CC(OC(=O)C(O)c1ccccc1)C2 (stereo unspecified) | inactive | inactive | inactive

Row | Compound | Potency [1] | Potency [2] | Potency [3]
20 | COc1cc2c(CCNC(C)=O)c[nH]c2cc1Cl | inactive | inactive | inactive
21 | O=S(=O)(c1cccc2c(I)cccc12)N1CCCNCC1 | inactive | inactive | inactive
22 | CN(C)c1nc2c(Br)c(Br)c(Br)c(Br)c2[nH]1 | – | inactive | –
23 | CCC1C(=O)OCC1Cc1cncn1C (stereo unspecified) | inactive | inactive | inactive
24 | CC(N)C(=O)OC(C)(C)Cc1ccc(Cl)cc1 (stereo unspecified) | inactive | inactive | inactive
25 | COc1cccc(OC)c1OCCNCC1COc2ccccc2O1 (stereo unspecified) | – | inactive | inactive
26 | N#C/C(=C\c1c[nH]c2ccccc12)C(=O)c1ccc(O)c(O)c1 | inactive | inactive | inactive
27 | CCCCCCCCCCCCCCCC(=O)OC(CC(=O)O)C[N+](C)(C)C (stereo unspecified) | inactive | inactive | inactive
28 | OCC1O[C@H]([S-])[C@H](O)[C@@H](O)[C@@H]1O.[Au+] (stereo partly specified) | – | inactive | 16.4 µM (active)
29 | NCCNC(=O)c1ncsc1-c1cccc(F)c1 | inactive | inactive | inactive
30 | COC1=C(OC)C(=O)c2ccccc2C1=O | – | inactive | inactive
31 | CCCCCC(O)c1cccc(OCc2ccc3ccccc3n2)c1 (stereo unspecified) | – | inactive | inactive
32 | C=CC(C)=C[C@@]1(C)SC(=O)C(C)=C1O | – | inactive | inactive
33 | CC1CN(S(=O)(=O)c2cccc3cnccc23)CCN1 (stereo unspecified) | – | inactive | inactive
34 | Nc1nc(Cl)nc2c1ncn2[C@@H]1O[C@H](COP(=O)(O)OP(=O)(O)OP(=O)(O)O)[C@@H](O)[C@H]1O | – | 18.4 µM (active) | inactive
35 | O=C(O)c1cc(=O)c2c(Cl)cc(Cl)cc2[nH]1 | – | inactive | inactive
36 | COC(=O)c1c(C)[nH]c(C)c1C(=O)c1ccccc1Cc1ccccc1 | – | inactive | inactive
37 | C[C@@H](CN1CCC(Cc2ccccc2)CC1)[C@@H](O)c1ccc(O)cc1 | – | inactive | inactive

— PubChem BioAssay (NCATS)
